Assay outcomes (PubChem)
Compounds with a hit are over-represented: about 5.9% of the library has one in this group of screens.
Rtt109 Vps75 – C. albicans Rtt109 histone acetyltransferase inhibition. Q5AAJ8. purified Rtt109/Vps75, ThioGlo CoA-SH fluorescence, 4 h. inhibition, % at 34.9 µM. 330,000 tested, 0.16% active. AID 540336;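 active = inhibition of at least 50% in every replicate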
LANA-H2B inh – blocks KSHV LANA binding to histone H2A/H2B; AID 2629; inhibition, % (concentration not given with the values); cell-free LANA-H2A/H2B peptide, fluorescence polarization; Q9QR71; 320,000 tested, 0.6% active; in the data active = inhibition mostly above about 10%, no sharp cut-off; inactive = mostly below about 6.7%
ALR inh – inhibitors of human sulfhydryl oxidase ALR; 290,000 tested, 3.8% active; inhibition, % (no concentration beside the values); P55789; purified ALR, DTT oxidation, H2O2 HRP-luminol luminescence;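 active = mean replicate inhibition above about 79%, with every replicate also reaching it, limit read from the data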
Target sequence (P55789 whole entry, looked up): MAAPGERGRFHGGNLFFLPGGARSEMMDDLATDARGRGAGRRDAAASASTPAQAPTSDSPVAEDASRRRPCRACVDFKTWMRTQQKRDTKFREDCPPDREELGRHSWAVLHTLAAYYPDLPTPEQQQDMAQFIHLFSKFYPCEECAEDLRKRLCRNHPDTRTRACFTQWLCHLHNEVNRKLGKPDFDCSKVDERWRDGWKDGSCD
rCAG RNA binder – r(CAG) repeat RNA binding; inhibition, % at 3 µM; 370,000 tested, 1.3% active; TO-PRO-1 dye displacement fluorescence;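 active = inhibition above the plate cutoff, the mean of all test compounds on that plate plus 3 SD, cut at about 35% in these data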;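 note: higher means more dye released from RNA so lower well fluorescence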
PRMT1 inh – PRMT1 (human) inhibition, primary screen | AID 652257 | inhibition, % at 2.79 µM | recombinant PRMT1, activity-based probe fluorescence polarization | 370,000 tested, 1.3% active | Q99873;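 active = inhibition above about 21% made by adding two undisclosed values, limit read from the data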
ABHD5 PLIN5 PPI – blocks binding of human ABHD5 to perilipin-5; Q00G26+Q8WTS1; Split G. princeps luciferase complementation, luminescence, 4 h; inhibition, % at 4 µM; 360,000 tested, 0.78% active; AID 602281;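 active = inhibition above the mean inhibition across every tested compound plus 3 SD, cut at about 22% in these data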
rCAG bind conf – r(CAG) RNA repeat binding, confirmation | shares compounds with rCAG RNA binder | TO-PRO-1 dye displacement fluorescence | inhibition, % at 3 µM | 4,300 tested, 70% active | AID 652065;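 active = inhibition above a per-plate cutoff, the mean inhibition of sample wells plus 3 SD, cut at about 35% in these data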;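 note: loss of TO-PRO-1 fluorescence as compound displaces dye from 1x1 AA loop RNA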
DNA CAG counter – counter-screen for rCAG RNA binders: DNA CAG dye complex inhibitors | inhibition, % at 3 µM | d(CAG) DNA oligo TO-PRO-1 dye displacement, fluorescence | shares compounds with rCAG RNA binder | 4,300 tested, 94% active;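 active = inhibition above its plate's cutoff, the mean test-well inhibition plus 3 SD, cut at about 4.8% in these data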;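 note: hits displace the dye from DNA and so lower well fluorescence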
Numbers stand for hits; i = inactive; ? = inconclusive; nt = no result shown; + = active, no number.

SMILES	Rtt109 Vps75	LANA-H2B inh	ALR inh	rCAG RNA binder	PRMT1 inh	ABHD5 PLIN5 PPI	rCAG bind conf	DNA CAG counter
Cc1ccccc1S(=O)(=O)N1[C@@H](c2ccc(Br)cc2)C(C(=O)O)=CC[C@H]1c1ccc(Cl)cc1	i	nt	nt	88	i	i	84	57
Cc1ccc(S(=O)(=O)NN2C(=O)/C(=C/c3cccs3)SC2=S)cc1	i	i	nt	63	i	i	55	22
O=C(CSc1nnc(-c2ccco2)n1-c1ccc(Cl)cc1)Nc1ccccc1-c1ccccc1	nt	nt	nt	i	i	nt	nt	nt
O=C(O)COc1ccccc1/C=N/NC(=O)CSc1nc2ccccc2n1Cc1ccccc1	i	i	nt	45.1	i	i	54.6	16.5
COc1cccc(C(=O)n2ccc3ccc(-c4ccc5ccn(Cc6ccccc6)c5c4)cc32)c1	nt	nt	nt	i	i	nt	nt	nt
O=C(NC(Nc1ncc(S(=O)(=O)c2ccc([N+](=O)[O-])cc2)s1)(C(F)(F)F)C(F)(F)F)c1ccc(Cl)cc1	i	i	i	46	i	i	52	14
COc1ccc(/C=C2\C(=O)NC(=S)N2C(=O)c2ccc(F)cc2)cc1	i	+	i	38	i	i	69	31
COC(=O)c1sc(NC(=O)c2ccc(Cn3cc(Cl)cn3)o2)c(C#N)c1C	i	i	88	48	i	i	42	13
O=C(Nc1ccc(S(=O)(=O)N2CCOCC2)cc1)c1cc(-c2cc(Cl)ccc2O)n[nH]1	i	i	nt	46	i	i	50	21
O=C(O)c1ccc(NC2=C/C(=N/S(=O)(=O)c3cccs3)c3ccccc3C2=O)cc1	nt	nt	nt	i	i	i	nt	nt
C=CCN(c1ccc(F)cc1)S(=O)(=O)c1cc(C(=O)NC2CC2)ccc1Cl	nt	nt	nt	i	i	i	nt	nt
CN(C)CCCNc1nc2cc(-c3ccc(F)cc3)sc2c(=O)n1C	nt	nt	nt	i	i	i	nt	nt
O=C(Nc1ccc(C(=O)O)cc1)/C(=C\c1ccco1)NC(=O)c1ccccc1Cl	i	i	i	43	i	i	i	i
O=C(c1cccs1)n1ccc2ccc(-c3ccc4ccn(Cc5ccccc5)c4c3)cc21	nt	nt	nt	i	i	nt	nt	nt
CCCCSc1nc2c([nH]1)c(=S)n(C)c(=O)n2C	i	nt	nt	i	i	i	nt	nt
CSc1ccc(C(=S)N2CCN(C)CC2)cc1	nt	i	i	i	i	i	nt	nt
Cc1ccc(O)c(-c2cc(C(=O)Nc3ccc(S(=O)(=O)Nc4nc(C)cc(C)n4)cc3)[nH]n2)c1	i	i	i	55	i	i	40	12
COCc1cc(N2CCNC[C@@H]2C)ccc1N1C[C@@H](C)O[C@@H](C)C1	nt	nt	nt	i	i	nt	nt	nt
COc1ccccc1N(Cc1ccccc1)S(=O)(=O)c1cc(C(=O)O)ccc1Cl	i	i	92	65	i	i	47	13
Cc1ccc2oc(C(=O)N(C)Cc3ccon3)c(C)c2c1	i	i	i	i	i	i	nt	nt
O=C(NC(=S)Nc1sc2c(c1C(=O)O)CCCC2)c1ccccc1	i	i	i	72	i	i	56	20
CCOc1cccc(/C=C2\NC(=S)N(c3ccccc3)C2=O)c1O	i	i	?	38	i	i	i	6.2
CC1(C)Cc2c(c(-c3ccco3)nc3sc4c(NCCN5CCOCC5)ncnc4c23)CO1	nt	i	i	i	i	i	nt	nt
CC(=O)c1c(C)oc2ccc(NS(=O)(=O)c3ccc(O)c(C(=O)O)c3)cc12	i	i	i	i	i	i	nt	nt
Cc1ccc(C(NC(=O)C2CCN(Cc3ccc(Oc4ccccc4)cc3)CC2)c2ccccn2)cc1 (stereo not drawn)	nt	nt	nt	i	i	i	nt	nt
